# Source: ChEMBL document CHEMBL3988442, “University of Dundee, Small-Polar-MMV Screening Library” (2021)
# About 13,000 (27%) of roughly 48,000 compounds showed an effect of 50% or more. This is one part of the list.
# Tested on: Wolbachia pipientis
# Experiment: Anti-Wolbachia Cell-Based Screen
# Assay type: functional
# Design: scale not given: in the data most compounds retested in dose-response had high values
# Details: 5 µM
row,SMILES,Percent Effect
1,CC(C)CN1C(=O)C2(CCCC2)NC12CCSCC2,-2.921%
2,Cc1nccn1C1CCCN(C(=O)c2ccc3c(c2)nc(C)n3C)C1 (stereo not drawn),109.3%
3,OC1(CNCc2ccc(F)c(C(F)(F)F)c2)CCSCC1,2.477%
4,CCN1C[C@H]2CCN(C(=O)Cc3cccc(OC)c3)CC[C@H]2S1(=O)=O,109.3%
5,CC(C)Oc1ncc(C(=O)N2CCCC(C(=O)O)C2)cc1Cl (stereo not drawn),-16.5%
6,O=S1(=O)CCCN1Cc1coc(-c2ccc(C(F)(F)F)cc2)n1,-8.069%
7,CCCn1c(O)nnc1SCC1OCCc2ccccc21 (stereo not drawn),5.121%
8,O=C(N1CCOCC1)N1CC[C@H]2[C@@H]1CCC(=O)N2c1ccccc1,-0.9647%
9,Cc1cc(C)cc(C2(C(=O)NCC3CCN(CC(F)(F)F)C3)CC2)c1 (stereo not drawn),144.8%
10,Cc1cc(-c2cnc(N3CCCC(C)C3)nc2-c2cccnc2C)on1.Cl (stereo not drawn),-3.482%
11,COc1ccc2c(c1)OCC(CNC(=O)CCc1c(C)n[nH]c1C)C2 (stereo not drawn),2.391%
12,CCCN(CCc1ccccn1)C(=O)Cn1cc(C)cn1,98.5%
13,CCCS(=O)(=O)NC(C)c1cccc(-n2cccn2)c1 (stereo not drawn),-8.996%
14,Cn1cc(C(=O)Nc2cccc(-c3ccc4c(c3)CCO4)n2)ccc1=O,14%
15,COc1cc(C(=O)N2CCCS2(=O)=O)cc(Cl)c1OC,11.62%
16,Cc1nccc(CNC(=O)NCCOc2ccc(F)c(F)c2)n1,-14.18%
17,Cn1cc(C(NCCc2ccccn2)c2cccc(F)c2)cn1 (stereo not drawn),-5.902%
18,O=C(CCN1CCc2[nH]nc(C(F)(F)F)c2C1)Nc1ccccc1,-5.362%
19,CN(C)c1cccc(C2CCCN2c2nc3c(cnn3C)c(=O)[nH]2)c1 (stereo not drawn),1.208%
20,CC1c2ncc(Cn3cncn3)n2CCN1C(=O)[C@H]1CCCO1 (stereo partly drawn),86.12%
21,COc1ccccc1N(C)Cc1nc2c(cnn2C)c(=O)[nH]1,-7.278%
22,Cc1cc(N2CCCN(Cc3ccc(C)o3)CC2)ccn1,-3.581%
23,COc1ccc(S(=O)(=O)NC(=O)c2cscn2)cc1C,-8.824%

row,SMILES,Percent Effect
1,Clc1snnc1CN1CCCC(Cn2cncn2)C1 (stereo not drawn),3.779%
2,CCc1nc2n(n1)CC(NCc1cnn(Cc3ccccc3)c1)CC2 (stereo not drawn),87.86%
3,CCCn1cc(NC(=O)c2cccc(CN3CC=CC3)c2)nn1,-66.35%
4,CN1CCN(CC2CC2)C(=O)C12CCN(C(=O)c1ccnnc1)CC2.O=C(O)C(F)(F)F,-9.864%
5,COCCCNC(=O)Cn1nnc(-c2cc3ccccc3o2)n1,-9.995%
6,O=C(Nc1ccc(F)cc1)C1CCN(Cc2noc(C3CC3)n2)CC1,-24.67%
7,CCCC(C)CS(=O)(=O)NCc1cccnc1N(C)C (stereo not drawn),13.21%
8,CN(C)Cc1cccc(C(=O)N2CCCC(n3cncn3)C2)c1 (stereo not drawn),139.2%
9,COc1ccccc1OCC(=O)NS(=O)(=O)c1ccc(F)cc1F,-4.254%
10,CCn1cc(C(=O)N2CCCN(c3cccnn3)CC2)c2ccccc21,-8.81%
11,COc1ccc(-c2nnc([C@H]3CCN(C4CCC4)C3)o2)cc1,-7.791%
12,CN(CC1CC1)C(=O)Cc1csc(-c2ncccn2)n1,-2.04%
13,O=C(O)C1c2nc[nH]c2CCN1Cc1ccccc1-c1ccccc1 (stereo not drawn),-6.694%
14,O=C(O)C(F)(F)F.O=C1CC2(CCCCN2C(=O)c2ccco2)CN1c1cccnc1 (stereo not drawn),3.429%
15,Cc1cccc(C(C(=O)N2CC(c3ccncc3)C2)N(C)C)c1 (stereo not drawn),-5.316%
16,CC(C)c1cc(=O)[nH]c(C(C)(C)N)n1.Cl,-9.286%
17,CC(C)Oc1ccc(CN2CCC(Cc3nnc(CO)n3C)CC2)cc1,-3.16%
18,CN1[C@H](CN2CCCC2)C[C@@H]2CN(C(=O)c3ccsc3)CC[C@@H]21,81.43%
19,Cc1noc(C)c1CN(C)Cc1cnc(N2CCOCC2)nc1,-2.338%
20,O=C(O)C(F)(F)F.O=C(O)[C@]12CCCN(C3CCOC3)C[C@H]1CN(c1nncs1)C2 (stereo partly drawn),113.4%
21,O=c1c2cnc(N3CCCCC3)nc2ccn1-c1ccccc1F,37.48%
22,Cc1ncnc2c1CCN(Cc1cccs1)CC2.O=C(O)C(F)(F)F,-21.74%
23,COC(=O)[C@H](C)NC(=O)Cc1c(C)nc2c(c1C)c(=O)[nH]n2C,-6.613%

row,SMILES,Percent Effect
1,O=C(c1nc(Cc2c[nH]c3ccccc23)no1)N1CCOCC1,109.7%
2,COc1cccc(CCNC(=O)CN2CCCC2c2noc(C)n2)c1 (stereo not drawn),-3.314%
3,O=C(NC[C@H]1OC[C@@H]2CN(Cc3ccco3)CC[C@@H]21)c1cccnc1.O=C(O)C(F)(F)F.O=C(O)C(F)(F)F,98.92%
4,OCC1CCCCN1CCn1ccnc1-c1nc2ccccc2[nH]1 (stereo not drawn),1.292%
5,COCC(=O)NC[C@]12COC[C@H]1CN(c1ncc(F)cn1)C2.O=C(O)C(F)(F)F,-9.196%
6,CN(Cc1ccccc1)C1(C(=O)NCC(N)=O)Cc2ccccc2C1,-1.712%
7,CNc1cc(C)nc(N2C[C@H](NC(=O)C3CCOCC3)[C@@H](C3CC3)C2)n1,-20.28%
8,Cn1cc(C(=O)N2CCCC(CN3CCCC3=O)C2)cn1 (stereo not drawn),73.94%
9,COc1ccccc1OCCCc1cccc(C#N)n1,-3.599%
10,CCn1cc(CNC(C)c2noc(-c3ccc(Cl)cc3)n2)cn1 (stereo not drawn),5.108%
11,CC(=O)N(Cc1ccc(NCc2cnn(C(C)(C)C)c2)cc1)C(C)C,111.1%
12,CCOc1ccc(C(F)(F)F)cc1NCc1nc(C)c(C)o1,-3.649%
13,COCC(=O)N1CCCC1c1cccc(C)c1C (stereo not drawn),4.955%
14,CCCC(=O)NC1CCCN(c2nc3ccccc3cc2CO)C1 (stereo not drawn),0.5391%
15,CCn1nc(C(=O)N2CCNCC2C(=O)Nc2ccc(C)nc2)cc1C (stereo not drawn),-9.898%
16,O=C(NCc1cccnc1N1CCCCC1)c1ccc2[nH]nnc2c1,79.06%
17,NC(=O)c1ccc(=O)n(Cc2cc(Br)ccc2Cl)n1,5.907%
18,OC1(CN2CCCC2)COCCN(c2noc(-c3ccccc3)n2)C1 (stereo not drawn),-20.3%
19,O=S(=O)(Cc1ccccc1F)Cc1nnnn1C1CC1,106.9%
20,Cc1nnc(N2C[C@@H]3CCCO[C@@H]3[C@H](N(C)C)C2)s1,-8.785%
21,CC1c2ncc(CN3CCN(C)CC3)n2CCN1Cc1cccnc1.O=C(O)C(F)(F)F.O=C(O)C(F)(F)F.O=C(O)C(F)(F)F.O=C(O)C(F)(F)F (stereo not drawn),3.329%
22,CCOc1cc(=O)n2c(c1C(=O)OCc1cccc(C)c1)CCCC2,85.47%
